Bioassay records deposited in PubChem by The Scripps Research Institute Molecular Screening Center.
PP1 inh – PP1-alpha phosphatase inhibitors, primary screen, counter-screen for PP5 inhibitor project, biochemical, fluorescence, OMFP substrate, single point; purified PP1alpha; inhibition, % at 6.7 µM; 320,000 tested, 0.9% active;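 active = inhibition above the mean inhibition of all tested compounds plus 3 SD, computed separately for each screening campaign, cut at about 15% in these data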
PAFAH1B2 FP inh – PAFAH1B2 enzyme inhibitors, primary screen, biochemical, fluorescence polarization, human; 340,000 tested, 1.2% active; recombinant PAFAH1B2, FP-rhodamine activity probe; inhibition, % at 3.39 µM; AID 492953, 2010;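 active = inhibition above the mean of all tested compounds plus 3 SD, cut at about 24% in these data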;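 also: 0% = enzyme with DMSO and 100% = wells lacking PAFAH1B2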
pPAFAH inh – pPAFAH enzyme inhibitors, primary screen, biochemical, fluorescence polarization, human | Platelet-activating factor acetylhydrolase (Homo sapiens), Q13093 | recombinant pPAFAH, FP-rhodamine probe fluorescence polarization | inhibition, % at 3.39 µM | 330,000 tested, 1.5% active;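 active = inhibition above the mean inhibition across the screen plus 3 SD, cut at about 25% in these data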;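 also: inhibitors block binding of the rhodamine activity-based probe so polarization drops; 0% = enzyme with DMSO and 100% = wells lacking pPAFAH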
Target sequence (Q13093 whole entry, looked up): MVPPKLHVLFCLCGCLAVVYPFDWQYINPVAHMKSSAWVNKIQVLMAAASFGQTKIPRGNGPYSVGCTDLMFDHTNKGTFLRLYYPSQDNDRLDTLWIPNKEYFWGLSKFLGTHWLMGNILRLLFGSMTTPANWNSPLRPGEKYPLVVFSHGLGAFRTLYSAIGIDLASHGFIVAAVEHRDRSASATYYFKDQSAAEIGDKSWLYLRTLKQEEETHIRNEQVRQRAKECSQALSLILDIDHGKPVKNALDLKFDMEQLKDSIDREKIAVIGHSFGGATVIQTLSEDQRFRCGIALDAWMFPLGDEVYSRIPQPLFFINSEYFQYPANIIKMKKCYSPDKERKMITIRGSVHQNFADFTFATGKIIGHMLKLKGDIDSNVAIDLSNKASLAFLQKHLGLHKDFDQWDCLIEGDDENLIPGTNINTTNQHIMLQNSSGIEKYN
PP5 primary – PP5 phosphatase inhibitors, primary screen, biochemical, fluorescence. purified PP5c, OMFP substrate fluorescence. AID 1987, 2009. Serine/threonine-protein phosphatase 5 (Homo sapiens), P53041. 320,000 tested, 0.18% active. inhibition, % at 6.7 µM;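 active = inhibition above the campaign's mean inhibition across all tested compounds plus 3 SD, cut at about 9.5% in these data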;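 also: 0% = DMSO only and 100% = 100 µM cantharidin control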
PAFAH1B3 FP inh – PAFAH1B3 enzyme inhibitors, primary screen, biochemical, fluorescence polarization, human; recombinant PAFAH1B3, FP-rhodamine probe; inhibition, % at 3.39 µM; 340,000 tested, 0.28% active; AID 492972, 2010;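 active = inhibition above the screen-wide average of all tested compounds plus 3 SD, cut at about 25% in these data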;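 also: 0% = enzyme with DMSO only and 100% = wells lacking PAFAH1B3 protein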
PAFAH2 inh – PAFAH2 enzyme inhibitors, primary screen, biochemical, fluorescence polarization, human; Platelet-activating factor acetylhydrolase 2, cytoplasmic (Homo sapiens), Q99487; recombinant PAFAH2, FP-rhodamine activity probe; inhibition, % at 3.39 µM; 340,000 tested, 0.99% active;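 active = inhibition above the mean over all tested compounds plus 3 SD, cut at about 30% in these data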;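 also: inhibitors block probe labeling of enzyme so polarization drops; 0% = enzyme with DMSO and 100% = wells lacking PAFAH2 protein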
PP5 inh confirm – PP5 phosphatase inhibitors, confirmation, biochemical, fluorescence, human; shares compounds with PP5 primary; Purified PP5, fluorogenic phosphatase substrate; inhibition, % at 6.7 µM; 460 tested, 22% active; AID 2331, 2010; in the data active = inhibition above about 9.5%
PP1 inh counter – PP1 phosphatase inhibitors, counter-screen for PP5 inhibitor project, biochemical, fluorescence, triplicate; shares compounds with PP5 primary; PP1 enzyme, fluorescent phosphatase substrate; inhibition, % at 6.7 µM; 460 tested, 4% active; AID 2355, 2010; in the data active = inhibition above about 16%
An asterisk follows results filed as active; . = no result given. A selection: hits, their analogues and other compounds. The true share with any hit is near 3.4%.

SMILES	PP1 inh	PAFAH1B2 FP inh	pPAFAH inh	PP5 primary	PAFAH1B3 FP inh	PAFAH2 inh	PP5 inh confirm	PP1 inh counter
CN(C)c1nc(SCCOC(=O)COc2ccc(Cl)cc2Cl)nc(N(C)C)n1	-2	-1	-4	11*	1	-6	-3	-2
O=C(CSCc1ccc(F)cc1)N1CCOCC1	-2	-2	0	2	0	-3	.	.
COc1ccc(C(=O)COC(=O)c2cc(=O)[nH]c3ccccc23)c(OC)c1	-3	0	-2	1	4	5	.	.
Cc1ccc(S(=O)(=O)N2CCN(CC(=O)Nc3ccccc3Cl)CC2)cc1	2	8	2	4	4	-1	.	.
Cc1nc(N2CCC(C)CC2)c2c(C)c(C(=O)Nc3cccc(C(F)(F)F)c3)sc2n1	-4	-15	-2	4	-25	-31	.	.
O=C(COC(=O)c1ccc(Cl)c(Cl)c1)Nc1cccnc1Cl	0	4	8	0	10	3	.	.
NNC(=O)c1cc(-c2cccs2)nc2ccccc12	2	-5	1	15*	3	0	-3	-2
O=C(CSc1nnc(-c2cccs2)o1)NCC1CN(Cc2ccccc2)CCO1 (configuration not stated)	-1	2	3	19*	-7	-4	-4	-6
Nc1ccc(-c2nc3ccc([N+](=O)[O-])cc3[nH]2)cc1	-1	3	9	12*	3	-4	-5	-4
CCOc1cc(S(=O)(=O)n2cc(-c3ccc(F)cc3)c(N)n2)cc(OCC)c1OCC	6	2	7	11*	-1	0	5	0
COc1ccc(-c2csc(NC(=O)c3ccccc3S(C)(=O)=O)n2)cc1	-20	1	-2	11*	4	0	-1	0
Cc1ccc(NS(=O)(=O)c2ccc(NC(=O)c3cccc(NC(=O)C(C)C)c3)cc2)cc1	1	-28	-27	9.8*	-36	-48	4	2
Cc1ccc(S(=O)(=O)Nc2ccc(NC(=O)Nc3cccc(C(F)(F)F)c3)cc2)cc1	4	7	-1	11*	3	-53	4	3
C=CCN1C=C2C(=O)C(C)(OC(=O)CCC(=O)OC)C(=O)C(Br)=C2C=C1c1ccc(OC)cc1 (configuration not stated)	7	2	17	12*	15	14	38*	18*
COc1ccc(N2CC(C(=O)N(CC(C)C)c3c(N)n(Cc4ccccc4)c(=O)[nH]c3=O)CC2=O)c(OC)c1 (configuration not stated)	-1	3	13	0	1	-3	.	.
COC(CNC(=O)c1ccc(CS(=O)(=O)c2ccccc2)o1)OC	1	3	1	14*	2	2	-3	-4
Fc1ccc2nncc(SCc3ccccc3Cl)c2c1	.	-1	.	.	8	-10	.	.
CCCN(CC1CC1)c1nc(N)c2c(N)nc(OC)cc2c1C#N	4	12	11	12*	11	12	39*	5
CCn1c(=O)c([N+](=O)[O-])c(N2CCN(Cc3ccc4c(c3)OCO4)CC2)c2ccccc21	-2	0	7	10*	0	-1	-4	-2
CCN(CC)S(=O)(=O)c1cc(C(=O)Nc2nncs2)c(Cl)cc1Cl	4	6	3	11*	6	13	-2	-1
CCOC(=O)C1CCCN(CC(O)COc2ccc(OC)cc2C(C)(C)C)C1 (configuration not stated)	1	2	0	11*	4	-1	0	-4
O=C(O)[C@@H](O)[C@H](O)C(=O)O	2	-1	-2	11*	8	-6	7	0
COc1ccc(C)c2sc(N(CCN(C)C)C(=O)c3ccc4ccccc4c3)nc12	2	-1	1	2	-2	-4	.	.
